These results are taken from paper PMC7862700, “An all-to-all approach to the identification of sequence-specific readers for epigenetic DNA modifications on cytosine”.

What all share (experiment): DAPPL (digital affinity profiling via proximity ligation, sequencing); 10 mM Tris-HCl pH 7.5, 50 mM NaCl, 1 mM DTT, 4% glycerol, room temperature, 30 min; GST-TFs on glutathione beads, 16-mer random dsDNA library, 0.1% formaldehyde crosslink after washing; high values mean tight binding
One assay deals with T1, FEV (Homo sapiens, UniProt Q99581 1-238).
T1 sequence: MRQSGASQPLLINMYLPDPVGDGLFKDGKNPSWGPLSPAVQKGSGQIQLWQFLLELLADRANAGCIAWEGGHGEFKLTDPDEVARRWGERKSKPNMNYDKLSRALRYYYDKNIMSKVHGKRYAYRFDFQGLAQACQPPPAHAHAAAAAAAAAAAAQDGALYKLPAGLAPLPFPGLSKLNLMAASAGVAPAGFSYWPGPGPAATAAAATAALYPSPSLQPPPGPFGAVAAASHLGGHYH
To be noted: protein: recombinant; tags: N-terminal GST; dsDNA, one strand shown. The method in brief:
(§1)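 Binding signal is each hexamer's read frequency for a factor divided by its frequency in the tag-only sample. The factors were GST-fused human transcription factors from yeast, captured on glutathione beads, DNA-barcoded and pooled with that sample. Pools were incubated with 200 nmole of a random double-stranded 16-mer DNA library in Tris/NaCl/DTT/glycerol buffer at room temperature for 30 min, then washed, crosslinked with 0.1% formaldehyde, proximity-ligated with BsaI/T4 ligase (1 h, 37 °C), PCR-amplified and sequenced on an Illumina NextSeq500.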

In another assay the target is ETV5 (Homo sapiens, UniProt P41161 1-510). Particulars: protein: recombinant; tags: N-terminal GST; dsDNA, one strand shown. In short, it runs like this:
as §1

Another assay has as its target HSF1 (Homo sapiens, UniProt Q00613 1-529). To be noted: protein: recombinant; tags: N-terminal GST; chain copies: 3; dsDNA, one strand shown. In short, it runs like this: as §1
A further assay deals with T2, SPIC (Homo sapiens, UniProt Q8N5J4 1-248).
T2 sequence: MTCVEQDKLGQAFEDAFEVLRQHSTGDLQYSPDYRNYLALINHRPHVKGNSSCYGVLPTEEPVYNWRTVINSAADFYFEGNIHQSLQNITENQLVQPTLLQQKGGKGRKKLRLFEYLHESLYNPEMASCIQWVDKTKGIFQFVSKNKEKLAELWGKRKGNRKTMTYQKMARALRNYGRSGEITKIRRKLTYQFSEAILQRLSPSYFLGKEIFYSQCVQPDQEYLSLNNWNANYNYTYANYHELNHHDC
Particulars: protein: recombinant; tags: N-terminal GST; dsDNA, one strand shown. In short, it runs like this:
as §1

For a further assay, the target named is ELF4 (Homo sapiens, UniProt Q99607 1-663). To be noted: protein: recombinant; tags: N-terminal GST; dsDNA, one strand shown. In short, it runs like this:
as §1

A further assay concerns the target T3, ELK4 (Homo sapiens, UniProt P28324-2 1-405).
T3 sequence: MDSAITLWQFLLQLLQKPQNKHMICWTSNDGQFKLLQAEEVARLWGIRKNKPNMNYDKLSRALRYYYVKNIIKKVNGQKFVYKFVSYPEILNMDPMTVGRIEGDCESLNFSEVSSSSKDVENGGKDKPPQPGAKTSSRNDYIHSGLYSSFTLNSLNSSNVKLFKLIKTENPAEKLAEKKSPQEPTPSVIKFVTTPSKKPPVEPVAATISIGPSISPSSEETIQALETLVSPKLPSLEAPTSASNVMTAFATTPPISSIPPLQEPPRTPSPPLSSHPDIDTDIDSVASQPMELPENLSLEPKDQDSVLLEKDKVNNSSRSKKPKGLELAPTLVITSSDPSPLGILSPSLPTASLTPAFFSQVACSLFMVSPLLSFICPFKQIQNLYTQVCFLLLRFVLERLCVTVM
To be noted: protein: recombinant; tags: N-terminal GST; dsDNA, one strand shown. In short, it runs like this: as §1

The next assay has as its target T4, ETV2 (Homo sapiens, UniProt O00321 1-342).
T4 sequence: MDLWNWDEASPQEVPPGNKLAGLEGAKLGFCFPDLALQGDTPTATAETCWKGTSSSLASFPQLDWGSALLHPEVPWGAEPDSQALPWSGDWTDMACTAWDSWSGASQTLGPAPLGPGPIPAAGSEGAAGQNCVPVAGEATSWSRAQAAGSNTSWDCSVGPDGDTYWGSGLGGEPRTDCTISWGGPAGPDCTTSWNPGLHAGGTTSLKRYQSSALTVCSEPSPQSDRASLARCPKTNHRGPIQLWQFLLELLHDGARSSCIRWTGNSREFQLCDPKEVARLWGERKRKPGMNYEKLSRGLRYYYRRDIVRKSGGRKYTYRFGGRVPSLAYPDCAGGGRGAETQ
Particulars: protein: recombinant; tags: N-terminal GST; dsDNA, one strand shown. In short, it runs like this:
as §1

Another assay addresses T5, ELF3 (Homo sapiens, UniProt P78545 1-371).
T5 sequence: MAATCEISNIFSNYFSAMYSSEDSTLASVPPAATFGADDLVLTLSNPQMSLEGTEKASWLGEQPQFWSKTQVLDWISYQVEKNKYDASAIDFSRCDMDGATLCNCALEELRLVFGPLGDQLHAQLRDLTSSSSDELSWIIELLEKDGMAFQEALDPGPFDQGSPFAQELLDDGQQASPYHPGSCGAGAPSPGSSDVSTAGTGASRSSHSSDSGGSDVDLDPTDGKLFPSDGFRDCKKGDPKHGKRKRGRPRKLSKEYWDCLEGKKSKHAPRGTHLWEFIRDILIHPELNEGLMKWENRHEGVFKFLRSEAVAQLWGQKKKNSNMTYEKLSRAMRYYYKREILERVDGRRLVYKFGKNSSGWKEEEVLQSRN
Particulars: protein: recombinant; tags: N-terminal GST; dsDNA, one strand shown. In short, it runs like this: as §1

For a further assay, the target named is CRX (Homo sapiens, UniProt O43186 1-299). Particulars: protein: recombinant; tags: N-terminal GST; dsDNA, one strand shown. In short, it runs like this:
as §1

The next assay deals with ETV1 (Homo sapiens, UniProt P50549 1-477). Particulars: protein: recombinant; tags: N-terminal GST; dsDNA, one strand shown. In short, it runs like this: as §1
Chain of ETV1 (P50549 whole entry): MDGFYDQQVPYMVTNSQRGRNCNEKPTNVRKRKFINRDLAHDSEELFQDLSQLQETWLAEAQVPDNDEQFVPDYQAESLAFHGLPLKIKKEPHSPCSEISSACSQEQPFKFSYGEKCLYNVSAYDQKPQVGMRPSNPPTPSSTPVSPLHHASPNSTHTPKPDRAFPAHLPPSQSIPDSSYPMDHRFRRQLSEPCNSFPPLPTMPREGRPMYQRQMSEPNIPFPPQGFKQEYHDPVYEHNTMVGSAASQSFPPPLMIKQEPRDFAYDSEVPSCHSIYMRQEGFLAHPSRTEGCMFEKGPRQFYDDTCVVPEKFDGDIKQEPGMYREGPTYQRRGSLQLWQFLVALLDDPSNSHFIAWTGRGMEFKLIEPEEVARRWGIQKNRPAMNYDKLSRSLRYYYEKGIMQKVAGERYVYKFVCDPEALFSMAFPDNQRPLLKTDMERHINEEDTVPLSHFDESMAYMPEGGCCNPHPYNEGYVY
The next assay has as its target T6, ERF (Homo sapiens, UniProt P50548 1-548).
T6 sequence: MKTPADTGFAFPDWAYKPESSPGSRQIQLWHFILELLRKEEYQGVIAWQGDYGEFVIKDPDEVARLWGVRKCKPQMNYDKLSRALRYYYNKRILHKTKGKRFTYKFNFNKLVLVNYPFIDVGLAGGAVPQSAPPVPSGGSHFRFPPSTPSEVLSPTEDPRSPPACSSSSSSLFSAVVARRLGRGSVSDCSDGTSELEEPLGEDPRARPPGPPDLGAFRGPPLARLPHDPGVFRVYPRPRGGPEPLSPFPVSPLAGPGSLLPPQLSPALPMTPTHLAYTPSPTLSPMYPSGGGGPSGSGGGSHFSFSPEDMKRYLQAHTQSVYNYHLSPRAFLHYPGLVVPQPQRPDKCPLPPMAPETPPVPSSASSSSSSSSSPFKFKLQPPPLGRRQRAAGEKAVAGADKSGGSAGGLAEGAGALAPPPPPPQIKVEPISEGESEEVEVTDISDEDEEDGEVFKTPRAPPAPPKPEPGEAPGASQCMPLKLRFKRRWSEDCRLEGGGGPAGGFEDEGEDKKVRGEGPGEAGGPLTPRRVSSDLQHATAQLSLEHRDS
To be noted: protein: recombinant; tags: N-terminal GST; dsDNA, one strand shown. The method in brief:
as §1

A further assay deals with T7, ETV3L (Homo sapiens, UniProt Q6ZN32 1-361).
T7 sequence: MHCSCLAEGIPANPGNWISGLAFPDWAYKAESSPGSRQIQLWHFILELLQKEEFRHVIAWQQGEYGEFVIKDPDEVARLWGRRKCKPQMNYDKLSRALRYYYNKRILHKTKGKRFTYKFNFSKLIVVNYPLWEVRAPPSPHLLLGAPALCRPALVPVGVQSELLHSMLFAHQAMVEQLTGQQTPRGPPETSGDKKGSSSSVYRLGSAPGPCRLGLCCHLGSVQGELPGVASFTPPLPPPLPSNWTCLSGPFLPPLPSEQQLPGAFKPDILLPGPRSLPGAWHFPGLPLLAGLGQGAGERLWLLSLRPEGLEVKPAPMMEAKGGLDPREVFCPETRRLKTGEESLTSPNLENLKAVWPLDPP
To be noted: protein: recombinant; tags: N-terminal GST; dsDNA, one strand shown. The method in brief: as §1

A further assay addresses T8, ETS2 (Homo sapiens, UniProt P15036 1-469).
T8 sequence: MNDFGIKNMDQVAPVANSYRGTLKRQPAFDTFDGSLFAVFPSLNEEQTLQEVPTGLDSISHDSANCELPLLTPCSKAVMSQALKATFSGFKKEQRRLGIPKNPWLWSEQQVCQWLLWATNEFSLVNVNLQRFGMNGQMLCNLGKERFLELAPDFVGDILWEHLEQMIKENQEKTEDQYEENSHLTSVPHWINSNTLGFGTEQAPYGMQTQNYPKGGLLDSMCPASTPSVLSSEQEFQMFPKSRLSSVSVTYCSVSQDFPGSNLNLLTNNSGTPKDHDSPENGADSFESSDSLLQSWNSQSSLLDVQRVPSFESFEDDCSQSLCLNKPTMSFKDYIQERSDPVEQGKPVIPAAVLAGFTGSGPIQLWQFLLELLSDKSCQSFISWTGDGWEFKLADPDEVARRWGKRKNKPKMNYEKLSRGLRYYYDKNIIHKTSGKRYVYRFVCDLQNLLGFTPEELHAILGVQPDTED
Particulars: protein: recombinant; tags: N-terminal GST; dsDNA, one strand shown. The method in brief: as §1

In another assay the target is T9, SPDEF (Homo sapiens, UniProt O95238 1-335).
T9 sequence: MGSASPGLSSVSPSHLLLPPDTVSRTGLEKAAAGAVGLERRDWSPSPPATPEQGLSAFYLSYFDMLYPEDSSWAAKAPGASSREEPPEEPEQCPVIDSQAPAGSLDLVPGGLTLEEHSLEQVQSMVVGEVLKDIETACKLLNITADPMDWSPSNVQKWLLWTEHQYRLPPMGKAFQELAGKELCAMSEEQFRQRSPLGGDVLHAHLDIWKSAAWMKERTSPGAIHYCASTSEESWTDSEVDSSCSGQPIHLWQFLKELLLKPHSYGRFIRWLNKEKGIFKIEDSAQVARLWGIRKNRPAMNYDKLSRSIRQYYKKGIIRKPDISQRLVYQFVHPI
To be noted: protein: recombinant; tags: N-terminal GST; dsDNA, one strand shown. The method in brief:
as §1

Another assay concerns the target T10, ETV7 (Homo sapiens, UniProt Q9Y603 1-341).
T10 sequence: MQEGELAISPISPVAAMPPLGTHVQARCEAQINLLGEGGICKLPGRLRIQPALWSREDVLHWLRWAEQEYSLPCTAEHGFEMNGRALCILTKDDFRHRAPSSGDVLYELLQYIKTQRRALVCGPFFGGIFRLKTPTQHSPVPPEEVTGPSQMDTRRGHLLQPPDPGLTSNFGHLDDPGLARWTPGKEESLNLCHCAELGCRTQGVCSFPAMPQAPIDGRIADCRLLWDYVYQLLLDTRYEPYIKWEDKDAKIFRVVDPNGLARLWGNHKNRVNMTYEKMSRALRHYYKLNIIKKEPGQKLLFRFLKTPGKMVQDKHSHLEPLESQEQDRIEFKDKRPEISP
To be noted: protein: recombinant; tags: N-terminal GST; dsDNA, one strand shown. The method in brief:
as §1

The target of the next assay is T11, ELF5 (Homo sapiens, UniProt Q9UKW6-2 1-255).
T11 sequence: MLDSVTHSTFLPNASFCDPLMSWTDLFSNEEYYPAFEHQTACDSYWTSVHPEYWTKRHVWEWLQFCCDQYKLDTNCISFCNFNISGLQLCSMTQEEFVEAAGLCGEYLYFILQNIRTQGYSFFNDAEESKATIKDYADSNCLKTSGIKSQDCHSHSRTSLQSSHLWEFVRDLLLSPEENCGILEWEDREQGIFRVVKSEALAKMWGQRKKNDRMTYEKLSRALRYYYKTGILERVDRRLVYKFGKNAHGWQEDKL
To be noted: protein: recombinant; tags: N-terminal GST; dsDNA, one strand shown. The method in brief:
as §1

For another assay, the target named is T12, ETV3 (Homo sapiens, UniProt P41162-2 1-143).
T12 sequence: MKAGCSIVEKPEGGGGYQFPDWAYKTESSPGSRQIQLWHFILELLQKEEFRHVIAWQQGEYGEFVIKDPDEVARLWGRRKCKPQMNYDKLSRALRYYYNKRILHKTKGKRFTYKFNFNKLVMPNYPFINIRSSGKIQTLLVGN
Particulars: protein: recombinant; tags: N-terminal GST; dsDNA, one strand shown. In short, it runs like this:
as §1

The next assay addresses ETV6 (Homo sapiens, UniProt P41212 1-452). Particulars: protein: recombinant; tags: N-terminal GST; dsDNA, one strand shown. The method in brief: as §1

Chain of CRX (O43186 whole entry): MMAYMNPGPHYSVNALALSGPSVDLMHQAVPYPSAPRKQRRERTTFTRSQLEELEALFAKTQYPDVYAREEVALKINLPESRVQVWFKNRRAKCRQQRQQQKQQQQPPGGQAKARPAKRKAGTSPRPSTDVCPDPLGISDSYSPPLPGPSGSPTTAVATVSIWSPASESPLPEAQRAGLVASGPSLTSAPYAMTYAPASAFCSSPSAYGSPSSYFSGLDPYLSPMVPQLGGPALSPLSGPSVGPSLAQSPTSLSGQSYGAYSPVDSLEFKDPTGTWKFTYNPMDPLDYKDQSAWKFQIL
Chain of HSF1 (Q00613 whole entry): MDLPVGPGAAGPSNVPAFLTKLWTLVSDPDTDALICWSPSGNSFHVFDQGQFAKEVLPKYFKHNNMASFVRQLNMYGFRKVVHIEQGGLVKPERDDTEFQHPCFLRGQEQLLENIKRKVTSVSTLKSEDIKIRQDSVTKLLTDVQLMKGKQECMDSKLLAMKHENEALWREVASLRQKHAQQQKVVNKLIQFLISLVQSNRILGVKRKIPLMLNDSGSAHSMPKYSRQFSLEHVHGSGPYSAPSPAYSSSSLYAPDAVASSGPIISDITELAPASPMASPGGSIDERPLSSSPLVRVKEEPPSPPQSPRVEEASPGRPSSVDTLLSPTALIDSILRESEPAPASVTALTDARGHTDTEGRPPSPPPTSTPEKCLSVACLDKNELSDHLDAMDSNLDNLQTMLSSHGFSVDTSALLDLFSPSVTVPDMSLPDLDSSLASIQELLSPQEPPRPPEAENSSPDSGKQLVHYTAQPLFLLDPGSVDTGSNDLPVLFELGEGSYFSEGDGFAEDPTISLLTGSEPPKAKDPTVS
Chain of ETV5 (P41161 whole entry): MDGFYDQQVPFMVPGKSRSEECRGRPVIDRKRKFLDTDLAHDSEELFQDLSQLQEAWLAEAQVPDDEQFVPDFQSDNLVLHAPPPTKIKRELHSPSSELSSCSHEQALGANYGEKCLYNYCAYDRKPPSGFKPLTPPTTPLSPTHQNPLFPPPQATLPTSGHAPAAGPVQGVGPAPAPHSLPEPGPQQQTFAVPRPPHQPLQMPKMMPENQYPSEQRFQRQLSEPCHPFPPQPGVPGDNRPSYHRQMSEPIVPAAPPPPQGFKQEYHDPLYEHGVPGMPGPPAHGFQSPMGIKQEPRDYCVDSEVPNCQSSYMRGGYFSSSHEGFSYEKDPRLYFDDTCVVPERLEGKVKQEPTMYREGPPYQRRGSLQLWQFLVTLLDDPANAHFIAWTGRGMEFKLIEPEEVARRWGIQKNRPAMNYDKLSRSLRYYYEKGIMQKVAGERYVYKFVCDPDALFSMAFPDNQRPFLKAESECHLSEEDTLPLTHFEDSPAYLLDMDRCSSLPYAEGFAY
Chain of ETV6 (P41212 whole entry): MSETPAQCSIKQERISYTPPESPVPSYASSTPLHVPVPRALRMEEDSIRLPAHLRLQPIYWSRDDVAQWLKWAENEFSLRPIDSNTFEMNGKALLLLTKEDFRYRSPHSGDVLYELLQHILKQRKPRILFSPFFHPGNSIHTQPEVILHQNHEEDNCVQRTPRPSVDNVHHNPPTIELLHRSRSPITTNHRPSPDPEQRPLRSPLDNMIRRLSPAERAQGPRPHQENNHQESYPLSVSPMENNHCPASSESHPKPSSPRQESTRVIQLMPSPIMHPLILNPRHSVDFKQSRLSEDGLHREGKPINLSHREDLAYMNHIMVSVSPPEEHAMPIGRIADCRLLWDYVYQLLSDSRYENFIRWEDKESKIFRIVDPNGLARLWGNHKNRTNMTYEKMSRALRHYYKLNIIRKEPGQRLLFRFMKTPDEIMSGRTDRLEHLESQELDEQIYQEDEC
Chain of ELF4 (Q99607 whole entry): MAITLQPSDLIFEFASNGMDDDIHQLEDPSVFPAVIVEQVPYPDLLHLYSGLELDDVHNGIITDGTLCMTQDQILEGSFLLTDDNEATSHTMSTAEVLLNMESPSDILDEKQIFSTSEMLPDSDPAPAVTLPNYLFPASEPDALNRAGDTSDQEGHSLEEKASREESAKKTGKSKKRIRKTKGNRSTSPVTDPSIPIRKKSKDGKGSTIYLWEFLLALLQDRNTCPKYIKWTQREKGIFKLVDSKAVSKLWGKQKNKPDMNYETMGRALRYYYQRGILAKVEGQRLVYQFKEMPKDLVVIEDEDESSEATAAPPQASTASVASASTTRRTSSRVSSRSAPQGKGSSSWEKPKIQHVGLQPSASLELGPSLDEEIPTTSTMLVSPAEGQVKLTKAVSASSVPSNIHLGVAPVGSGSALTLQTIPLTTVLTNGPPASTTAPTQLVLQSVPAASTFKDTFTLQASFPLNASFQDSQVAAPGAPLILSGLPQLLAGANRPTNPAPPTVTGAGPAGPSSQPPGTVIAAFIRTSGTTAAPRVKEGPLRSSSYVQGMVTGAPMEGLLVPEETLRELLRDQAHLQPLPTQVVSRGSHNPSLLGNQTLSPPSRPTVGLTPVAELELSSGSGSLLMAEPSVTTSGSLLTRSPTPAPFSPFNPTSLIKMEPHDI

Take ACCTCT: the binding signal in the assay with FEV was 1.3 fold enrichment (6-mer frequency, TF over GST control); with ETV5, 1.31 fold enrichment (6-mer frequency, TF over GST control); with HSF1, 1.18 fold enrichment (6-mer frequency, TF over GST control); in the assay with SPIC, 1.47 fold enrichment (6-mer frequency, TF over GST control); in the assay with ELF4, 1.33 fold enrichment (6-mer frequency, TF over GST control); with ELK4, 1.29 fold enrichment (6-mer frequency, TF over GST control). In addition, the binding signal with ETV2 is 1.35 fold enrichment (6-mer frequency, TF over GST control); with ELF3, 1.51 fold enrichment (6-mer frequency, TF over GST control); with CRX it was 1.19 fold enrichment (6-mer frequency, TF over GST control); with ETV1, 1.3 fold enrichment (6-mer frequency, TF over GST control); with ERF, 1.52 fold enrichment (6-mer frequency, TF over GST control); in the assay with ETV3L, 1.32 fold enrichment (6-mer frequency, TF over GST control). Moreover, the binding signal was 1.23 fold enrichment (6-mer frequency, TF over GST control) in the assay with ETS2; 1.4 fold enrichment (6-mer frequency, TF over GST control) in the assay with SPDEF; 1.48 fold enrichment (6-mer frequency, TF over GST control) with ETV7; 1.34 fold enrichment (6-mer frequency, TF over GST control) in the assay with ELF5; 1.4 fold enrichment (6-mer frequency, TF over GST control) with ETV3; 1.39 fold enrichment (6-mer frequency, TF over GST control) in the assay with ETV6.
